# Data published in ChEMBL document CHEMBL4513146, “CO-ADD screening of Karazin Kharkiv National University (Ukraine) compounds”.
# Results with a measured potency or affinity are listed apart.
# Experiments:
# [1] = test system: Klebsiella pneumoniae; settings: Concentration 32 ug.mL-1;; ASSAY_TEST Inhibition of Bacterial Growth; detection method Absorption (OD600); MEDIA CAMHB; plate type 384well; NBS; CORNING #3640; time 18 hr
# [2] = test system: Candida albicans; settings: Concentration 32 ug.mL-1; ASSAY_TEST Inhibition of Fungal Growth; detection method Absorption (OD530)
# [3] = test system: Cryptococcus neoformans; settings: Concentration 32 ug.mL-1; ASSAY_TEST Inhibition of Fungal Growth; detection method Resazurin; Absorption (OD600-OD570); plate type 384well; NBS; CORNING #3640
smiles,measurement,setting,value
COc1cccc(-n2ccn3c(SCC(=O)c4c(C)[nH]c5ccccc45)nnc3c2=O)c1,Inhibition,[1],9.67%
same,Inhibition,[2],3.81%
same,Inhibition,[3],-9.48%
COc1cc(NC(=O)Cn2nc3c4c5c(sc4ncn3c2=O)CCCC5)cc(OC)c1,Inhibition,[1],4.67%
same,Inhibition,[2],7.26%
same,Inhibition,[3],-16.68%
O=C(Cn1nc2c3c4c(sc3ncn2c1=O)CCCC4)Nc1ccc2c(c1)OCO2,Inhibition,[1],4.23%
same,Inhibition,[2],4.71%
same,Inhibition,[3],-14.52%
Cc1oc(-c2ccccc2)nc1CSc1nc2ccccc2n2c(C(C)C)nnc12,Inhibition,[1],2.59%
same,Inhibition,[2],6.41%
same,Inhibition,[3],-7.85%
COc1cccc(-n2ccn3c(SCC(=O)c4ccc(Br)cc4)nnc3c2=O)c1,Inhibition,[1],9.61%
same,Inhibition,[2],5.24%
same,Inhibition,[3],-5.95%
CC(C)CCNC(=O)CSc1nnc2c(=O)n(Cc3ccc(F)cc3)ccn12,Inhibition,[1],4.54%
same,Inhibition,[2],1.44%
same,Inhibition,[3],-7.36%
Cc1ccc(-c2ccc3nn(CC(=O)Nc4ccccc4)c(=O)n3n2)cc1C,Inhibition,[1],3.8%
same,Inhibition,[2],-1.46%
same,Inhibition,[3],-10.8%
CCCCOc1ccc(-c2cc3c4nnc(SCC(=O)Nc5cc(C)ccc5C)n4ccn3n2)cc1,Inhibition,[1],-2.43%
same,Inhibition,[2],5.83%
same,Inhibition,[3],-10.24%
Cc1cccc(Oc2nccn3c(=O)n(CC(=O)N4CCN(c5ccc(F)cc5)CC4)nc23)c1C,Inhibition,[1],7.83%
same,Inhibition,[2],-1.43%
same,Inhibition,[3],-7.63%
CCOc1ccc(-n2ccn3c(=O)n(CC(=O)Nc4ccc(Br)cc4)nc3c2=O)cc1,Inhibition,[1],8.93%
same,Inhibition,[2],2.12%
same,Inhibition,[3],-3.26%
